Consider 7 compounds from PubChem BioAssay (NCI).

Some test systems named below: NCI-H23 lung; NCI-H322M lung; HOP-62 NSCLC; NCI-H460 lung; HOP-92 NSCLC; NCI-H522 lung; A549/ATCC NSCLC; 786-0 renal; COLO 205 colon; DU-145 prostate; K-562 leukemia; MALME-3M melanoma; MDA-MB-231 breast; RXF 393 renal; SF-268 CNS; SF-295 CNS; SF-539 CNS; UACC-257 melanoma; M14 melanoma.
Experiment in all cases: NCI-60 one-dose screen, 48 h (100 = growth as untreated, 0 = no growth, -100 = all killed)
What all share (details): 10 µM unless noted

Each structure is given as a SMILES string. The panel holds about 83,000 compounds, 20% with a hit somewhere; the sample as a whole holds those more often.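 Method: cells in 96-well plates; compound added at one concentration; 48 h incubation; percent growth measured; values under 10 scored active.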 Unmarked numbers belong to inactive results. Active and inactive are the calls of the source.

As to `Nc1ccc(Sc2ccc([N+](=O)[O-])c3nonc23)cc1`, the growth in the test on NCI-H23 lung is 95.8%; with NCI-H322M lung, 101%; in the test on HOP-62 NSCLC, 92.2%; with NCI-H460 lung it was 96.7%; with HOP-92 NSCLC, 103%; in the test with NCI-H522 lung, 2.03% (active). Further, the growth with A549/ATCC NSCLC is 89.8%; in the test with 786-0 renal, 93.5%; in the test with COLO 205 colon, 40.6%; in the test with DU-145 prostate it was 97.3%; in the test with K-562 leukemia, 26.7%; in the test on MALME-3M melanoma, 57%. The growth in the test with MDA-MB-231 breast is 92.4%; in the test on RXF 393 renal, 104%; with SF-268 CNS, 98%; with SF-295 CNS, 96.9%; in the test on SF-539 CNS, 91.9%; in the test with UACC-257 melanoma it was 86.9%. Further, the growth with M14 melanoma is 88.7%.

For `O=[N+]([O-])c1ccccc1NCSc1ccc(Cl)cc1`, the growth in the test on NCI-H23 lung is 91.2%; in the test on NCI-H322M lung, 98.1%; in the test on HOP-62 NSCLC, 124%; in the test with NCI-H460 lung, 95.8%; with HOP-92 NSCLC it was 78.3%; in the test with NCI-H522 lung it was 90.7%. Also, the growth in the test with A549/ATCC NSCLC was 91.3%; with 786-0 renal, 87.6%; with COLO 205 colon, 116%; in the test with DU-145 prostate, 102%; with K-562 leukemia, 93.1%; with MALME-3M melanoma, 87.5%. The growth was 90% in the test with MDA-MB-231 breast; 88.9% in the test with RXF 393 renal; 84.2% with SF-268 CNS; 77.4% in the test on SF-295 CNS; 107% in the test with SF-539 CNS; 95.8% in the test on UACC-257 melanoma. In addition, the growth in the test on M14 melanoma is 102%.

As for `CC1=C(SCCC(=O)OC(C[Se]C2=C(C)C(=O)c3ccccc3C2=O)C(=O)NC(C)(C)C)C(=O)c2ccccc2C1=O` (stereo not drawn), the growth in the test on NCI-H23 lung is -42.7% (active); in the test on NCI-H322M lung, -79.8% (active); with HOP-62 NSCLC it was -65.4% (active); in the test on NCI-H460 lung, -59% (active); in the test on HOP-92 NSCLC it was -66.6% (active); in the test with NCI-H522 lung it was -48.2% (active). The growth with A549/ATCC NSCLC is -40% (active); in the test with 786-0 renal, -86.1% (active); in the test on COLO 205 colon, -86.4% (active); with DU-145 prostate, -99% (active); in the test with K-562 leukemia, 7.31% (active); in the test on MALME-3M melanoma it was -74.9% (active). For the same compound, the growth in the test with MDA-MB-231 breast was -58% (active); in the test on RXF 393 renal, -89.1% (active); in the test on SF-268 CNS, -96.2% (active); in the test on SF-295 CNS, -30.9% (active); with SF-539 CNS it was -99.8% (active); in the test with UACC-257 melanoma, -88.1% (active). Moreover, the growth with M14 melanoma is -84.1% (active).

For `Cc1cccc(NC2=C(Cl)C(=O)c3nc(C)ccc3C2=O)c1`, the growth with NCI-H23 lung was -27.8% (active); in the test with NCI-H322M lung, 13.5%; with HOP-62 NSCLC, 42.8%; in the test on NCI-H460 lung, 5.47% (active); with HOP-92 NSCLC it was -68.7% (active); in the test with NCI-H522 lung, -24% (active). The growth in the test with A549/ATCC NSCLC was 16.7%; in the test with 786-0 renal, 3.53% (active); in the test with COLO 205 colon, 111%; with DU-145 prostate, -80.2% (active); in the test on K-562 leukemia, 2.91% (active); in the test with MALME-3M melanoma, -75.3% (active). The growth with MDA-MB-231 breast is -75.1% (active); in the test with RXF 393 renal, -19.8% (active); in the test on SF-268 CNS, 58.2%; with SF-295 CNS it was 12.7%; with SF-539 CNS, -79% (active); in the test on UACC-257 melanoma, -80.2% (active). In addition, the growth with M14 melanoma is -45% (active).

`COc1cccc(-c2nn(-c3ccccc3)cc2-c2ccnc(N3CCOCC3)c2)c1`: the growth is 82.4% in the test with NCI-H23 lung; 98.7% in the test on NCI-H322M lung; 96.2% in the test on HOP-62 NSCLC; 91.3% in the test with NCI-H460 lung; 66.3% in the test on HOP-92 NSCLC; 71.4% in the test with NCI-H522 lung. Also, the growth is 86.8% in the test on A549/ATCC NSCLC; 99% in the test on 786-0 renal; 98.5% with COLO 205 colon; 99.5% with DU-145 prostate; 73.6% with K-562 leukemia; 90.7% in the test with MALME-3M melanoma. In addition, the growth in the test with MDA-MB-231 breast is 85.1%; in the test with RXF 393 renal, 97.8%; with SF-268 CNS it was 88.8%; in the test on SF-295 CNS, 82.8%; in the test with SF-539 CNS, 97.9%; with UACC-257 melanoma it was 111%. Further, in the test with M14 melanoma, the growth is 100%.

As for `CCOC(=O)Nc1ccc(-c2nc(-c3cccc(OCCN4CCOCC4)c3)c(-c3ccnc(Br)c3)[nH]2)cc1`, the growth was 47.3% in the test with NCI-H23 lung; 58% in the test with NCI-H322M lung; 50.8% in the test on HOP-62 NSCLC; 54.1% in the test on NCI-H460 lung; 54.1% in the test on HOP-92 NSCLC; 52% in the test on NCI-H522 lung. In addition, the growth in the test with A549/ATCC NSCLC was 54.2%; in the test on 786-0 renal, -5.12% (active); in the test on COLO 205 colon, 48.2%; in the test with DU-145 prostate, 67.2%; with K-562 leukemia, 1.64% (active); in the test with MALME-3M melanoma, 40.3%. The growth was 46.2% in the test with MDA-MB-231 breast; -25.9% (active) in the test with RXF 393 renal; 62.3% in the test on SF-268 CNS; -53.9% (active) in the test with SF-295 CNS; 23.4% with SF-539 CNS; 60% in the test on UACC-257 melanoma. For the same compound, in the test on M14 melanoma, the growth is 57.4%.

For `N#C/C(=C\c1cccc2cnccc12)n1nnc2cccc(F)c21`, the growth in the test with NCI-H23 lung was 27.7%; in the test on NCI-H322M lung, 89.9%; in the test on HOP-62 NSCLC, 53.2%; with NCI-H460 lung it was 35.5%; with HOP-92 NSCLC it was -25% (active); in the test on NCI-H522 lung, 18.3%. For the same compound, the growth with A549/ATCC NSCLC is 86.6%; in the test with 786-0 renal it was 56.4%; in the test on COLO 205 colon, 34.3%; in the test with DU-145 prostate it was 2.26% (active); in the test with K-562 leukemia, 11.9%; in the test on MALME-3M melanoma it was 22.6%. Further, the growth with MDA-MB-231 breast is 31.7%; in the test with RXF 393 renal it was -2.13% (active); in the test on SF-268 CNS, 67.4%; in the test with SF-295 CNS, 93.4%; in the test on SF-539 CNS, 36.6%; with UACC-257 melanoma it was 52.1%. Besides, the growth in the test on M14 melanoma is 35.1%.
